Experimental findings from PubChem BioAssay AID1259343 (VanderVen Lab, College of Veterinary Medicine, Cornell …, 2017) are described below.

Out of some 6,200 compounds screened, about 2,900 (47%) were called active. The set was probably picked from earlier hits. This is one part of the list. Values without a mark were called inactive. Cut-off read from the data, not from the text of the source: active = inhibition above about 50%; inactive = the rest.

This assay is described as follows: Mycobacterium tuberculosis growth inhibition, primary screen (AID 1259343). Conditions: inhibition: at 10 µM, stronger effect = higher value; outcome: 10 uM.
Consider `C(=C\c1ccccc1)/CSc1n[nH]c(-c2cccnc2)n1`, for which the inhibition (in general, the change of the read-out against control, counted positive when it falls) is 96.6% (active).

With `COc1ccc(F)cc1-c1csc(-c2ccc(NC(=O)C3CC3)cc2)n1`, the inhibition is 71.9% (active).

For `Fc1ccccc1Cc1noc(CN2CCCN(Cc3ccccc3F)CC2)n1`, the inhibition is 34%.

Consider `Cc1cccc(C(=O)Nc2cc(-c3cccs3)nn2-c2nc(C)cc(=O)[nH]2)c1`, for which the inhibition was 0.07%.

With `FC(F)(F)CCc1ccnc(NCC2COc3ccccc3O2)n1` (stereo unspecified), the inhibition was 24.3%.

In the case of `Cc1ccc(SCCCCN2C(=O)NC(C)(C)C2=O)cc1`, the inhibition was -48.6%.

Consider `Brc1ccc(-n2nc(-c3ccccc3)n[n+]2-c2nnn[n-]2)cc1`, for which the inhibition was 49.9%.

For `COc1ccc(CC(=O)Nc2cc(C)nn2-c2nc(C)c(C)c(=O)[nH]2)cc1`, the inhibition was -19.9%.

In the case of `COc1ccc(-c2noc(CN3CCC(O)(c4cccc(C(F)(F)F)c4)CC3)n2)cc1`, the inhibition is 56.9% (active).

Consider `CN(C)c1cccc(C(=O)NCC2COc3ccccc3C2)c1` (stereo unspecified), for which the inhibition was 13.6%.

For the compound `O=S(=O)(Nc1ccc(F)c(F)c1F)c1ccc(Cl)cc1F`, the inhibition is 79.2% (active).

With `COc1cccc2c1C(=O)c1c(O)c3c(c(O)c1C2=O)C[C@@](O)(C(C)=O)C[C@@H]3O[C@H]1C[C@H](N)[C@H](O)[C@H](C)O1`, the inhibition was 38.2%.

Consider `COc1cccc(NC(=O)N2CCN(CCCOC(c3ccc(Cl)cc3)c3ccc(Cl)cc3)CC2)c1`, for which the inhibition was 15.9%.

As to `CCOc1ccccc1NC(=O)Nc1ccc(Nc2cc(OC(C)C)nc(C)n2)cc1`, the inhibition is 14.6%.

As to `Cc1nn(-c2ccccc2)c2[nH]cc(C(=O)Nc3ccc(N(C)C)cc3)c(=O)c12`, the inhibition was 29%.

For the compound `OC(c1cc(C(F)(F)F)nc2c(C(F)(F)F)cccc12)C1CCCCN1` (stereo unspecified), the inhibition is 78.8% (active).

Take `O=c1[nH]c(CN2CCN(c3ccccc3F)CC2)nc2ccsc12`: the inhibition is 13.7%.

Consider `O=S(=O)(Nc1ccc(Cl)cc1)c1ccc(F)c(F)c1F`, for which the inhibition is 95.7% (active).

`O=C(CCc1cccs1)N1CCOC(CCCc2ccccc2)C1` (stereo unspecified): the inhibition is 34.9%.

As for `CCc1ccc(C(=O)Nc2ncc(C)s2)s1`, the inhibition is 62.1% (active).

`COc1ccc(C2c3cccn3CCN2C(=O)Nc2cccs2)cc1` (stereo unspecified): the inhibition is -1.32%.

For the compound `Cc1nc(C(F)(F)F)ccc1C(=O)NC1CC2CC1C1CCCC21` (stereo unspecified), the inhibition was 32.9%.

As to `CC(Oc1ccccc1)C(=O)Nn1cnc2c(cnn2-c2ccc(F)cc2)c1=O` (stereo unspecified), the inhibition was 70.4% (active).

For the compound `NC(=O)c1ccnc(N2CCN(Cc3ccc(Cl)c(Cl)c3)CC2)c1`, the inhibition is 89.4% (active).

For `O=c1ccc(-c2cccc(Br)c2)nn1Cc1cccc(F)c1`, the inhibition is 48.5%.

Consider `Fc1ccc(Nc2ccc3ccccc3n2)cc1Cl`, for which the inhibition was 22.7%.

Consider `CC(C)c1ccc(Nc2nnc(SCCO)s2)cc1`, for which the inhibition is 25.5%.

Take `O=C(Nc1ccc(Br)cc1)c1cc(Br)cc(Br)c1O`: the inhibition was 101% (active).

As for `Cc1ccc(C)c(-c2cc(C(=O)NCCC(=O)NCc3ccc(F)cc3)no2)c1`, the inhibition is 71.3% (active).

Turning to `O=C(Nc1ncc(-c2ccccc2)s1)OCC(F)(F)F`, the inhibition is 0.3%.

As for `Cc1ccc(Oc2ccc(NC(C)C(=O)NC(C)C)cc2)cc1` (stereo unspecified), the inhibition was 30.7%.

Consider `CNC(=O)COc1ccc(/C=C/c2ccccc2)cc1`, for which the inhibition was 51.1% (active).

Consider `CCCc1cc(=O)[nH]c(-n2nc(C)cc2C)n1`, for which the inhibition is 6.1%.

Consider `O=C(Nc1nc(CN2CCCCC2)cs1)c1cc(F)cc(F)c1`, for which the inhibition was -30.9%.

On to `N=C1C=CC(=C(c2cccc(N)c2)c2cccc(N)c2)C=C1`, for which the inhibition was 68.4% (active).

Turning to `CC[N+](CC)=c1ccc2nc3c(cc(N)c4ccccc43)oc-2c1`, the inhibition was 102% (active).

`CCN(CC)CCCC(C)NC(=O)c1cc(-c2ccc(OC)cc2)nc2cc(C(C)(C)C)nn12` (stereo unspecified): the inhibition was 58.1% (active).

As for `O=C1c2ccccc2S(=O)(=O)N1c1ccc(Cl)cc1`, the inhibition is 60.5% (active).

For `O=S(=O)(Nc1nc2c(F)cc(F)cc2s1)c1ccc(F)cc1F`, the inhibition was 73.8% (active).

On to `NC(=NC1C2CC3CC(C2)CC1C3)Nc1ccc(I)cc1` (stereo unspecified), for which the inhibition was 42.8%.

For `Clc1ccc(Cn2ncc3c(Nc4ccc(Cl)cc4)ncnc32)cc1`, the inhibition is 9.84%.

Regarding `CC(C)N(C(=O)c1ccc(-c2cccc(C(F)(F)F)c2)s1)C(C)C`, the inhibition is 66.1% (active).

As to `CSc1nc(N)nc(SCc2ccc(F)cc2)c1C#N`, the inhibition was 53.4% (active).

`COc1ccc(Cl)cc1C(=O)Nc1cc(-c2cccs2)nn1-c1nc(C(C)C)cc(=O)[nH]1`: the inhibition is 101% (active).

Take `Cc1ccc(C(C)NC(=O)Nc2ccc(C#N)c(Cl)c2)o1` (stereo unspecified): the inhibition was 89.3% (active).

With `CCOC1=CC(=O)N(Cc2ccccc2)C1`, the inhibition was 48.1%.

Consider `COc1ccc(OCC(=O)Nc2cc(C3CC3)nn2-c2nc(C)cc(=O)[nH]2)cc1`, for which the inhibition was -5.9%.

As for `COc1ccc2c(C)nc(N=C(N)N)nc2c1`, the inhibition was 38.5%.

Regarding `Cc1ccc(Cl)cc1N1CCN(Cc2nc(C3CC3)no2)CC1`, the inhibition is -5.02%.

Consider `CCc1cc(=O)[nH]c(-n2nc(C)cc2NC(=O)c2ccc3ccccc3c2)n1`, for which the inhibition was 101% (active).

Take `COc1ccccc1-c1noc(CSc2nc3ccccc3o2)n1`: the inhibition was 89.1% (active).

For `CN(Cc1csc(-c2ccccc2)n1)Cc1nc(Cc2cccc(F)c2)no1`, the inhibition is 90.6% (active).

Regarding `Fc1ccccc1-c1nc(-c2ccc(Br)o2)no1`, the inhibition was 28.8%.

Turning to `CC(C)C1(CNC(=O)c2ccc(Br)s2)CC1`, the inhibition is 95.1% (active).

With `CCOc1ccc2nc(CN3CCN(CC=C(C)C)C(CCO)C3)ccc2c1` (stereo unspecified), the inhibition entry is “inactive”.

Regarding `CS(=O)c1c(Cl)cccc1NC(=O)N1CCN(c2ncc(Cl)cc2Cl)CC1` (stereo unspecified), the inhibition is -25.6%.

As to `O=C(O)c1cnc(Nc2ccc(F)c(F)c2)c(Cl)c1`, the inhibition is 30.5%.

On to `O=S(=O)(Nc1ccc(N2CCCC2)c(F)c1)c1cc(F)cc(F)c1`, for which the inhibition is 56.4% (active).

As for `CC1=C(C#N)C(C(F)(F)F)(C(F)(F)F)N=C(C2CCCCC2)N1`, the inhibition is 11.3%.

For `Cc1nn(-c2ccccc2)c(N)c1N=Nc1cccc(Cl)c1`, the inhibition was 56% (active).

Take `N#Cc1ccc(S(=O)(=O)NC(=O)c2sccc2C2CC2)cc1`: the inhibition is 67.6% (active).

Take `COc1ccc(OCCCCOc2ccccc2[N+](=O)[O-])cc1`: the inhibition was 76.2% (active).

For `COc1cc(CNc2ccc3nc(C)sc3c2)ccc1OC(F)F`, the inhibition is 78.4% (active).

Turning to `COc1cccc(-c2ccccc2NC(=O)C2CCN(CC(C)c3ccccc3)CC2)c1` (stereo unspecified), the inhibition was 74.2% (active).

On to `CCCCCC(C)NC(=O)c1ccc([N+](=O)[O-])s1` (stereo unspecified), for which the inhibition is -12.6%.

`COc1cccc(C(C)N(C)Cc2nc(COc3ccccc3)no2)c1` (stereo unspecified): the inhibition is 71.8% (active).

On to `CCCCNC(=O)c1c(O)nc2sccn2c1=O`, for which the inhibition was 33.8%.

Consider `COc1ccc(CN(Cc2ccco2)CC(O)COc2ccc(Cl)cc2)cc1` (stereo unspecified), for which the inhibition is 6.76%.

As to `CCc1nnc(NC(=O)C2CC2)s1`, the inhibition is 68.7% (active).

With `Cc1cc(Oc2ccc(C(=O)O)cn2)ccc1C(C)C`, the inhibition was 59.3% (active).

On to `CCC(CNC(=O)/C=C/c1sccc1C)c1ccccc1` (stereo unspecified), for which the inhibition is 28.2%.

As for `CC(C)CC(=O)Nc1nnc(C(C)(C)C)s1`, the inhibition is 17.4%.

For `Cn1nnnc1SCc1ccc(Cl)c(Cl)c1`, the inhibition is 37.6%.

With `COc1ccc(CN2N=NC3C(=O)N(c4ccc(OC)c(Cl)c4)C(=O)C32)cc1` (stereo unspecified), the inhibition is 83.8% (active).

With `CN(CCNc1ccc2c(c1)C(=O)CCC2)c1ccccc1`, the inhibition is 75.6% (active).

Turning to `COc1ccc(Cl)cc1NC(=O)c1ccc2c(c1)OCCCO2`, the inhibition is 29.1%.

As for `COc1cccc(NC(=O)N2CCc3nc(Nc4cc(Cl)cc(Cl)c4)ncc3C2)c1`, the inhibition is 33.2%.

As for `COc1cccc(NC(=O)N2CCC(Cc3ccc(F)cc3)CC2)c1`, the inhibition is 47.7%.

Turning to `c1ccc(-c2cc(-c3ccccc3)on2)cc1`, the inhibition is 46.9%.

In the case of `NC(=O)CC1CCN(Cc2noc(Cc3ccc(Br)cc3)n2)CC1`, the inhibition is 24.6%.

For `O=C(NNC(=O)C12CC3CC(CC(C3)C1)C2)c1sccc1-n1cccc1`, the inhibition is 61.1% (active).

On to `COc1ccc(/C=C/CN2CCCC(CO)(Cc3cccc(Cl)c3)C2)cc1` (stereo unspecified), for which the inhibition result was “inactive”.

As for `Cc1nc2nc(CC(=O)N3CCOCC3)nn2c(C)c1Cl`, the inhibition is 52.5% (active).

Take `CC(C)CC1=NN(C(=O)c2cccc(Br)c2)C(O)(C(F)(F)F)C1` (stereo unspecified): the inhibition was 23%.

Regarding `CCc1c(C)nc(-c2cccc(C(F)(F)F)c2)nc1N1CCNCC1`, the inhibition was 33.2%.

Consider `CCOc1ccc(NC(=O)N2CCC(CCc3ccc(C(F)(F)F)cc3)CC2)cc1`, for which the inhibition is 78.8% (active).

In the case of `Cc1ccn2c(=O)nc(SCc3ccc(Cl)c(Cl)c3)nc2c1`, the inhibition was 59% (active).

For `COC(=O)Nc1cccc(C(=O)N2CCC(C)C3CCCCC32)c1` (stereo unspecified), the inhibition was 27.1%.

Regarding `CC1CN(C(=O)c2ccc(NC(=O)C3CC3)cc2)c2ccccc2O1` (stereo unspecified), the inhibition is 87.7% (active).

For `c1ccc(N2CCCC2)c(CNc2nc3ccccc3o2)c1`, the inhibition was 34.1%.

On to `O=C(O)c1cn(Cc2ccccc2)nc1OCc1ccccc1`, for which the inhibition was 72.7% (active).

With `O=C1NC(=O)C(=Cc2cccs2)S1`, the inhibition was 42.2%.

With `COc1cccc(-c2cc(CC(=O)NCCC3=CCCCC3)no2)c1`, the inhibition is 83.2% (active).

`c1nc(NN=C2C3CC4CC(C3)CC2C4)c2c3c(sc2n1)CCC3`: the inhibition was 100% (active).

Take `COC(=O)N1CCc2onc(-c3ccc(-c4ccccc4)cc3)c2C1`: the inhibition was 25.7%.

Turning to `Fc1ccc(NN=Cc2ccc3c(c2)OCO3)c(F)c1`, the inhibition is 81.8% (active).

Turning to `Cc1ccc(NC(=O)CSc2nc(CC(=O)NCCC3=CCCCC3)cs2)cc1`, the inhibition was 81.6% (active).

Take `COC(=O)CCc1c(C)nn(-c2nc(C)cc(=O)[nH]2)c1C`: the inhibition is 43.3%.

For the compound `O=C(CCl)N1CCN(Cc2cccc3ccccc23)CC1`, the inhibition is 71.9% (active).

Take `O=C(Nc1cccc(-c2noc(C3CC3)n2)c1)C1CCOCC1`: the inhibition is 11.2%.

As for `OCc1cc(-c2cc3ccccc3o2)on1`, the inhibition is 8.03%.
